Source: PubChem BioAssay (National Center for Advancing Translational Sciences (NCATS))
Nrf2 activator – activators of Nrf2 (ARE) signaling; Potency, µM (top dose mostly 46.1 µM), for inactives: top-dose activation, usual class: activators; AREc32 ARE-luciferase reporter (MCF7-derived line), luminescence, 24 h; 410,000 tested, 0.31% active; AID 624171; also: % of control where 0% means no effect; nearly all actives have a fitted effect of over 65% in size
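For detection, Steady-Glo was added and plates sat 30 min at RT; before that, AREc32_Fluc cells grown overnight in OPTI-MEM/5% FBS had been treated with 23 nL compound for 24 hr at 37 deg C.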
Nrf2 block – Nrf2 pathway inhibition | A549 ARE-Fluc reporter, luciferase luminescence, 18-24 h | AID 504444 | Potency, µM (doses to about 46 µM), for inactives: at the highest dose activity change, negative = inhibition, actives largely listed as inhibitors | 360,000 tested, 2.1% active; also: % is scaled to controls: 0 for no effect and ±100 for the full control effect; nearly all actives have a fitted effect of over 60% in size
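Nrf2 function is reported as luminescence of an ARE-controlled luciferase in A549 cells. Compounds were tested at several concentrations, and a CellTiter-Fluor read on the same wells flagged cytotoxicity.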
GALK inh – inhibitors of human galactokinase. 270,000 tested, 0.007% active. P51570. Purified GALK, Kinase-Glo residual ATP luminescence. Potency, µM (highest dose often 57.5 µM), for the others: top-dose activity change, negative = inhibition, usual class: inhibitors; also: % is scaled to controls: 0 for no effect and ±100 for the full control effect
Target sequence (P51570 whole entry, looked up): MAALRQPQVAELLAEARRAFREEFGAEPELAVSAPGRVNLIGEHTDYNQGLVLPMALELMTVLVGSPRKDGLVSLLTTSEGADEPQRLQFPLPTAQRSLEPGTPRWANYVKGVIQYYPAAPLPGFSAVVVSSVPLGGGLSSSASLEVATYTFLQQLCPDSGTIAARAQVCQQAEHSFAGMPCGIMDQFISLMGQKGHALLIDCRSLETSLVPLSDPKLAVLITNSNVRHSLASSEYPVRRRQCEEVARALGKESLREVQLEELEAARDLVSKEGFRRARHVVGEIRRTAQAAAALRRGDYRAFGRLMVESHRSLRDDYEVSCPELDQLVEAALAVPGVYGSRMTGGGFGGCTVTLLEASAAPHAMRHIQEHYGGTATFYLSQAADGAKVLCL
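Luminescence from leftover ATP (Ultra-Glo luciferase/luciferin) served as read-out after a 1 h room-temperature reaction of 5 nM GALK with 35 uM ATP and 100 uM galactose.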
TrxR1 substrate – rat thioredoxin reductase 1 substrate activity | Potency, µM (top dose mostly 114 µM), without a hit: at the top dose activity change, negative = substrate turnover | O89049 | purified TrxR1 substrate turnover, NADPH consumption readout | AID 588456 | 390,000 tested, 0.01% active; also: % is scaled to controls: 0 for no effect and ±100 for the full control effect; nearly all actives have a fitted effect of over 50% in size
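Rat TrxR1, dispensed at 90 nM, was prereduced with 400 uM NADPH (final) for 5 min at ~22 deg C, then incubated with compound 15 min before 400 uM selenite. A first-read NADPH fluorescence drop versus no-compound background flagged substrates.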
TrxR1 inh – inhibitors of rat thioredoxin reductase 1. O89049. recombinant rTrxR1, NADPH fluorescence consumption, selenite substrate. Potency, µM (doses to about 114 µM), for the others: at the top dose activity change, negative = inhibition, actives largely listed as inhibitors. 390,000 tested, 1% active; also: % is scaled to controls: 0 for no effect and ±100 for the full control effect; nearly all actives have a fitted effect of over 65% in size
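Rat TrxR1 (90 nM in the dispensed reagent) was pre-reduced with 400 uM NADPH for 5 min at room temperature, then incubated with compound for 15 min. After 400 uM selenite was added, NADPH fluorescence (Ex 340/Em 450 nm) was followed for 8 min.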
A549 tox – kills or reduces viability of A549 cells in Nrf2 counter-screen | A549 ARE-Fluc cells, CellTiter-Fluor viability, 18-24 h | Potency, µM (highest dose often 46 µM), inactives show top-dose activity change, negative = cytotoxicity, hits mostly inhibitors | 390,000 tested, 0.16% active | AID 504648; also: % is scaled to controls: 0 for no effect and ±100 for the full control effect
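A549 ARE_Fluc cells in 5% FBS OPTI-MEM were exposed to compounds in concentration-response for 18-24 h at 37 deg C. Viability was read by CellTiter-Fluor fluorescence (Ex 405/Em 525) after 30 min, before the luciferase read.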
* hit, by the source's call; ? = inconclusive; . = no result given; ! = not active in a repeat; [ ] = dose if it differs, or a comment. Rows were chosen to be rich in hits. Some 3% of all compounds tested hit in one or more screens of this group. Calls follow the shape of the dose curve; as a rule, active = well fitted curve in the direction sought with a large enough effect; inconclusive = small, poorly fitted or top-dose-only effect, or another doubt; inactive = no such curve, though single readings can be large; an effect the other way counts as inactive or inconclusive. Potency is read from the fitted curve at half-maximal effect.

SMILES	Nrf2 activator	Nrf2 block	GALK inh	TrxR1 substrate	TrxR1 inh	A549 tox
CC(=O)c1c(C)[nH]c(C(=O)OCC(=O)NCc2cccs2)c1C	4.7%	14.6µM*	.	-10.9%	-10.3%	-1.4%
O=C1C[C@@H](c2ccccc2Cl)N1S(=O)(=O)c1ccccc1[N+](=O)[O-]	.	3.5%	.	-2.7%	-1.9%	-2.4%
Cc1ccc(S(=O)(=O)N2CCN(c3c([N+](=O)[O-])cc(C(F)(F)F)cc3[N+](=O)[O-])CC2)cc1	-0.1%	-8.7%	0.8%	-6.9%	8.7%	?
CCN1C(=O)/C(=C2/C=Cc3cc(C)ccc3N2CC)N(C)C1=S	0.3%	?	6.9%	-12.9%	?	23.1µM*
O=C(Nc1ccccc1F)c1ccc2c(Cl)c3c(nc2c1)CCC3	-1.7%	?	.	-10.6%	0.2%	-0.9%
O=C(CN1CCN(Cc2ccccc2)CC1)N/N=C\C=C/c1ccco1	6.31µM*	?	1.9%	-10.9%	?	-5.1%
CCOC(=O)c1ccccc1NC(=O)c1cc2c(=O)oc3ccc(C)cc3c2s1	-0.2%	11.8%	.	2.4%	9.1%	-9.2%
O=[N+]([O-])c1ccc(/C=C2\C=C(C(O)c3ccc([N+](=O)[O-])cc3)c3ccccc32)cc1 (configuration not stated)	.	.	.	-10.3%	-5.6%	.
NS(=O)(=O)c1ccc(NC(=S)Nc2cc(Cl)c(Cl)cc2Cl)cc1	-0.4%[9.22 µM]	7.1%	0.3%	-2.7%	35.5µM*	13.0%
NS(=O)(=O)c1ccc(N/N=C/c2cn(-c3ccccc3)nc2-c2ccccc2)c([N+](=O)[O-])c1	0.4%	23.1µM*	-0.3%	3.8%	16.9%	20.6µM*
CCOc1ccccc1C1NC(=O)NC(C)=C1C(=O)OC1CCCC1C (configuration not stated)	-0.2%	-26.5%	-4.3%	-5.9%	2.1%	-9.0%
O=C(O)c1cc2ccccc2c(N=Nc2cccnc2)c1O	21.8%	18.4µM*	3.1%	-9.6%[57.1 µM]	-6.5%[57.1 µM]	?
COc1ccc(CCNC(=O)c2nc(-c3cccs3)no2)cc1OC	3.5%	20.6µM*	3.6%	5.1%[57.1 µM]	2.5%[57.1 µM]	-17.4%
Cc1ccc(C(=O)NC(=S)Nc2ccccc2N2CCCC2)cc1[N+](=O)[O-]	5.6%	-13.6%	-1.7%	-14.2%	-19.2%	5.5%
O=S(=O)(Nc1ccccc1N1CCCCC1)c1ccc(Cl)s1	0.4%	-16.0%	2.7%	-8.9%	-12.8%	-2.6%
O=C1CC(Nc2ccccc2)C(=O)N1c1ccc(N2CCOCC2)cc1 (configuration not stated)	-0.2%	-1.6%	0.3%	3.4%	-1.0%	8.7%
CCc1ccc2[nH]c(=O)c(C3C(C#N)=C(N)Oc4c3ccc3cccnc43)cc2c1 (configuration not stated)	-0.4%	14.6µM*	0.5%	12.1%	44.7µM*	?
O=C(CCCc1ccccc1)NCCc1ccccc1	3.7%	?	6.3%	-3.7%	16.3%	0.1%
Cc1cc2c(s1)c1cnn(Cc3ccc(-c4ccccc4)cc3)c(=O)c1n2C	.	13.5%	.	.	.	-8.8%
COc1ccc(-c2nc(Cn3c(SCc4cccc(F)c4)nc4cccnc43)c(C)o2)cc1	-1.2%	20.6µM*	.	6.3%	28.6%	-24.6%
O=C(c1ccccc1)C(CCC(CN1CCOCC1)C(=O)c1ccccc1)CN1CCOCC1 (configuration not stated)	-3.7%	23.1µM*	-1.6%	-3.3%	?	-17.0%
CC1Cc2cc(S(=O)(=O)CCC(=O)Nc3ccc(Cl)cc3F)ccc2N1C(=O)C1CC1 (configuration not stated)	1.1%	13µM*	.	-4.5%	5.2%	1.0%
COC(CN(C(=O)CCl)C(C(=O)NC1CCCC(C)C1C)c1ccc(C)cc1)OC (configuration not stated)	13.1%	-3.4%	-2.6%	-7.0%	56.2µM*	-12.8%
Cc1ccc(-c2ccc(CCC(=O)O)o2)cc1	2.9%	7.4%	3.3%	11.3%	22.4µM*	10.4%
CCCCNC(=S)NCCCN(Cc1ccc(Cl)c(Cl)c1)c1ccc(Br)cn1	.	?	.	.	.	-15.5%
SMILES	Nrf2 activator	Nrf2 block	GALK inh	TrxR1 substrate	TrxR1 inh	A549 tox
COC(=O)c1sc(N)c(C(=O)OC)c1COC(=O)c1c(C)noc1C	-0.4%	?	8.0%	3.1%	21.1%	-0.7%
O=C1CC(Nc2ccc(N3CCOCC3)cc2)C(=O)N1c1ccccc1F (configuration not stated)	-0.5%	8.5%	0.5%	2.3%	79.4µM*	-3.7%
Cc1cc(C)nc(NS(=O)(=O)c2ccc(NC(=O)COc3ccc(C(C)(C)C)cc3)cc2)n1	0.3%	3.0%	.	0.5%	5.6%	-1.3%
Cc1ccc(NNC(=O)C(O)(c2cccc(C(F)(F)F)c2)c2cccc(C(F)(F)F)c2)cc1	3.0%	23.1µM*	.	-21.6%	21.7%[0.0914 µM]	?
O=C(Nc1cccc(C(F)(F)F)c1)N1CCN(C(=O)Nc2cccc(C(F)(F)F)c2)CC1	-0.1%	1.8%	-2.3%	-7.4%	14.4%[57.1 µM]	-9.6%
CC1CCCCN1C(=O)COC(=O)CSc1ccc(C(N)=O)cc1[N+](=O)[O-] (configuration not stated)	0.8%	8.6%	.	5.7%[57.1 µM]	12.5%[57.1 µM]	-6.5%
CCN(CC)C(=O)c1ccc(S(=O)(=O)Cc2ccc(C)cc2)c([N+](=O)[O-])c1	?	?	7.6%	10.7%	31.6µM*	2.0%
Cc1cccc(N(C)C(=O)CCS(=O)(=O)c2ccc3c(c2)oc(=O)n3C)c1	0.1%	4.0%	.	1.0%	-33.7%	4.7%
Cc1ccc(NS(=O)(=O)c2cc3c(cc2Cl)CCC(=O)N3)cc1C	.	-21.5%	.	.	.	1.3%
Cc1cccc(NC(=O)CN2C(=O)C(c3ccc(F)cc3)=NC23CCCCCC3)c1	0.1%	-24.1%	.	-4.8%	6.0%	-18.0%
COc1ccccc1NS(=O)(=O)c1ccc(N/N=C/c2c(C)nn(-c3ccccc3)c2N2CCCC2)c([N+](=O)[O-])c1	0.2%	?	2.3%	5.8%[57.1 µM]	14.5%[57.1 µM]	?
COc1ccc(CC(=O)Nc2cc(-c3cn4cccnc4n3)ccc2C)cc1OC	0.0%	.	.	130.3%[57.1 µM]	-12.0%[57.1 µM]	-13.4%
COc1cccc(C2CC(=O)Nc3cc4c(cc32)OCO4)c1OC(C)C (configuration not stated)	-0.1%	?	.	-4.4%	-0.1%	-12.9%
Oc1c(C(c2ccccc2)N2CCC(O)CC2)sc2nc(-c3ccco3)nn12 (configuration not stated)	-0.9%	.	.	7.2%[57.1 µM]	26.0%[57.1 µM]	4.2%
Cc1cc(C)n2nc(SCC(=O)Nc3ccc(F)c(F)c3F)nc2n1	-0.3%	14.6µM*	.	3.6%	15.9%	-11.8%
COc1ccc(CNC(=O)c2ccc(-c3nc(CSc4ccccc4)c(C)o3)cc2)cc1	-0.2%	18.2%	.	59.7%	70.6%	3.5%
O=C(CCCN1C(=O)/C(=C/c2ccccc2Cl)SC1=S)NNC(=O)c1ccccc1	0.0%	20.6µM*	0.1%	1.1%	-0.8%	-12.2%
CCCN(C)CCCOc1cc2nc(N3CCCN(C)CC3)nc(NC3CCN(C)CC3)c2cc1OC	.	.	.	74.1%	-24.5%	.
CC1(C)CC(=O)C/C(=N/NC(=O)c2ccc(-c3ccccc3)cc2)C1	0.1%	16.4µM*	-0.2%	-1.9%[57.1 µM]	0.4%[57.1 µM]	-1.1%
COc1ccccc1N1CCN(C(=O)/C=C/c2ccccc2)CC1	-0.6%	7.7%	-4.2%	-2.4%	-2.4%	-1.3%
Cc1cccc2sc(NC(=O)c3ccc(Cl)s3)nc12	7.08µM*	20.1%	0.8%	32.7%	56.8%	7.1%
